In ChEMBL document CHEMBL3988442, “University of Dundee, Small-Polar-MMV Screening Library” (2021):
In all, about 48,000 compounds went through this assay and about 13,000 (27%) showed an effect of 50% or more. Some of the results follow.

system: Wolbachia pipientis; assay: Anti-Wolbachia Cell-Based Screen; type: functional; set-up: scale not given: in the data most compounds retested in dose-response had high values; details: 5 µM

Row | SMILES | Percent Effect
1 | CCc1cc2cc(OC)c(OC)cc2nc1SCCN1CCCCC1.Cl | 130.7%
2 | COc1ccc(S(=O)(=O)NC(=O)COC2CCCCC2)cc1 | 100.4%
3 | COC(=O)CC(c1ccc(OC)c(OC)c1)c1oc(C)cc(=O)c1O (stereo not drawn) | 10.24%
4 | Cl.Cl.O=C([C@@H]1CSCN1)N1CCC2(CC1)CNCc1ccccc12 | -5.878%
5 | CCc1ccc(O)c(C(=O)N2CCN(CC(=O)N(CC)CC)CC2)c1 | 11.73%
6 | Cc1nn(C)cc1C(=O)NC(CC(C)C)C(=O)Nc1cc[nH]n1 (stereo not drawn) | 1.449%
7 | Cc1nc(CN2CCCC(Cn3cncn3)C2)no1 (stereo not drawn) | 79.74%
8 | O=C(COc1ccccc1F)N1CCCCC1c1ccn2ccnc2n1 (stereo not drawn) | 107.9%
9 | CCOCC(=O)N1CC[C@H]2OCC[C@@H](c3nnc(C)o3)[C@H]2C1 | 13.01%
10 | CC(C)(C)c1ncc2c(n1)CN(C(=O)C(C)(C)n1cccc1)C2 | 2.811%
11 | O=C(Cc1ccc(S(=O)(=O)C(F)F)cc1)N1CCCC1 | -6.682%
12 | CC(=O)CCCC(=O)N(Cc1ccsc1)CC(C)C | -0.6388%
13 | c1ncc2c(n1)CN(Cc1cn3ccsc3n1)CC2 | -19.58%
14 | O=C(O)C(F)(F)F.O=C(c1cnccn1)N1CCN2C[C@H](OCc3ccccc3)C[C@H]2C1 | 0.9926%
15 | O=C1CCCN1Cc1ncn2c1CN(C(=O)c1cccc(F)c1)CCC2 | 7.876%
16 | CN(C)Cc1nnc(C2CCN(C(=O)CCc3cccs3)CC2)n1C | -18.7%
17 | CNS(=O)(=O)CCn1cc(-c2ccc(NC(C)=O)cc2)nn1 | -17.97%
18 | CCS(=O)(=O)NCCNCc1cc(F)ccc1Br | 5.201%
19 | COCCC(=O)N1CCC2(CCN(Cc3cccc(F)c3)CC2)CC1.O=C(O)C(F)(F)F | -14.44%
20 | Cc1nc(CCCNC(=O)c2cc(F)ccc2O)n[nH]1 | 85.21%
21 | CNC(=O)c1ccc(OC)c(NCc2noc(-c3ccsc3)n2)c1 | -18.11%
22 | Cn1nc(CNC(=O)c2ccc3nsnc3c2)c2c1CCOC2 | 120.7%
23 | CC(C)CNc1nc(C(=O)/N=c2\[nH]nc(C(C)(C)C)s2)cs1 | 9.925%
24 | Cc1nc(C(=O)N2CCc3[nH]nc(Nc4ccccc4)c3C2)co1 | 140.3%

Row | SMILES | Percent Effect
25 | O=C1COC2(CCN(C(=O)c3cnccn3)CC2)CN1CC1CC1 | -3.882%
26 | O=C(CN1CCOc2ccccc2C1)N1Cc2cnn(CCO)c2C1 | 6.512%
27 | CC(C)=CCN1CCOC(Cn2nc(C)cc2C)C1 (stereo not drawn) | -20.01%
28 | N[C@@H]1c2ccccc2C2(CCN(C(=O)c3ccc(Cl)cn3)CC2)[C@H]1O | 2.711%
29 | CN1C[C@H](O)[C@]2(CCN(C(=O)NCc3ccccc3)C2)S1(=O)=O | 101.7%
30 | CNCC(=O)N1CCCC(c2ccnc(Nc3cnccn3)n2)C1 (stereo not drawn) | 90.62%
31 | CN(CC(=O)N1CCCCC1c1nc(C(C)(C)C)cs1)C1CC1 (stereo not drawn) | 131.5%
32 | Cc1ccc(N2CC[C@H]3O[C@@H](C(=O)N4CCCCO4)CC[C@H]32)nn1.O=C(O)C(F)(F)F | 113.9%
33 | CC(=O)N(Cc1noc(C2CC2)n1)C1CCN(CC(=O)NC2CC2)C1 (stereo not drawn) | 124.3%
34 | COC[C@H]1CNC(=O)[C@@H]2CCN(Cc3cccc(C)n3)CC[C@H]12 | -1.462%
35 | Cc1nc(C)n(CC2CCCN2CC(=O)N(C)Cc2ccc(C)o2)n1 (stereo not drawn) | 1.913%
36 | CC/C=C(/C)C(=O)N1CSCC1C(=O)NC1=NCCS1 (stereo not drawn) | -1.356%
37 | Cn1nc(CNC(=O)C2CCCC2)cc1C1CC1 | -4.336%
38 | CCOC(=O)[C@H]1[C@@H](O)C(=O)N(C)C12CCN(C(=O)c1ccccc1)CC2 | 113.3%
39 | CCn1nc2c(cc1=O)CN(Cc1nc(-c3ccccn3)no1)CC2 | -6.264%
40 | CC(C)(C)OC(=O)N1CCC[C@H](NCC2CCOCC2)C1 | -10.59%
41 | CCOc1ccc(OCC(O)CN2CCN(S(C)(=O)=O)CC2)cc1 (stereo not drawn) | 152.9%
42 | CCc1nc2c(c(N3CCOCC3)n1)CCN(C(=O)N1CCCC1)CC2 | -8.543%
43 | F[C@@H]1CN(CC2CC2)C[C@@H]1OCc1nc2ccccc2o1 | -15.91%
44 | COCCN1C[C@@H](C)[C@@]2(COCCN(C(=O)Cc3ccccc3)C2)C1.O=C(O)C(F)(F)F | -3.108%
45 | Cc1ncncc1-c1ccnc(NC(C)C)n1 | 107.6%
46 | CN(C)C(=O)NCC(=O)N(C)Cc1cc(-c2ccccc2)no1 | 2.31%
47 | Cc1cc(C)n(C2CCCN(C(=O)CN(C)C3CC3)C2)n1 (stereo not drawn) | -13.37%
48 | CCN(Cc1ccc2c(c1)OCO2)C(=O)c1ccc(C)[nH]c1=O | -8.548%

Row | SMILES | Percent Effect
49 | CCn1cnnc1CNC(=O)N(C)Cc1cccc(OC(F)F)c1 | 110.2%
50 | Cl.c1cnc(N2CCCC(NCc3cccc4c3OCCO4)C2)nc1 (stereo not drawn) | 11.77%
51 | CC(C)N(CC(N)=O)C(=O)c1cc(F)ccc1N1CCN(C)CC1 | 95.17%
52 | Cc1ncc(CN(C)C(=O)c2ccc(N3CCOCC3)c(F)c2)s1 | 3.379%
53 | CCC(C(=O)NCc1csc(N2CCOCC2)n1)n1cccn1 (stereo not drawn) | 4.05%
54 | CCOc1ccc(CNC(C)c2cccc(S(=O)(=O)NC)c2)cc1 (stereo not drawn) | 0.3734%
55 | CC(=O)N1CCN(c2ccccc2CNc2cc(F)cc(F)c2)CC1 | 2.493%
56 | O=C(NCC1CCCN1Cc1ccccc1)NCC1(O)CCC1 (stereo not drawn) | 10.62%
57 | COc1cccc(CN(C)C(C)c2ccco2)c1OCCn1ccnc1 (stereo not drawn) | -0.9941%
58 | CCC1CN(CC(=O)NC(C)C)CCO1 (stereo not drawn) | -17.56%
59 | COc1ccc(N2CCC(N(C)C(=O)C(C)SC)CC2)cc1 (stereo not drawn) | 1.657%
60 | CCO[C@H]1CCN(S(=O)(=O)c2cn(C)cn2)[C@H]1Cc1ccccc1.O=C(O)C(F)(F)F | -2.456%
61 | CC(C)n1ccnc1CN1CCCN(C(=O)COC2CCCC2)CC1 | -4.301%
62 | Cc1ccc(C(=O)Nc2cnn(CC(=O)NC3CCCC3)c2)c(=O)[nH]1 | -2.747%
63 | CCCNC(=O)c1nc2c(o1)CN(C(C)=O)C2 | 21.64%
64 | O=C1CN(c2ccc(CNC(=O)NCC3CCOC3)cc2)CCN1 (stereo not drawn) | 100.4%
65 | Cc1cnc(N2C[C@@H]3CN(C4CCOC4)CCC[C@]3(C(=O)O)C2)nc1.O=C(O)C(F)(F)F (stereo partly drawn) | 115.6%
66 | O=C1CC(c2ccncc2)C2(CCN(C(=O)c3ccnnc3)CC2)N1 (stereo not drawn) | 8.485%
67 | Cn1cnc2c1CCN(CCCOc1ccc(C#N)cc1)C2 | -1.382%
68 | O=C(NC1CCC(N2C(=O)CCC2=O)CC1)c1c[nH]c2ccccc12 (stereo not drawn) | -1.536%
69 | CCC1(C(=O)O)CCCN(CCOCc2ccccc2)C1 (stereo not drawn) | 2.602%
70 | O=C(NCc1ccccn1)NC1CCCN(c2ncccn2)C1 (stereo not drawn) | 20.37%
71 | O=S(=O)(Cc1ccccc1)NCCNc1ccc(-n2cccc2)nn1 | 11.81%
72 | CCN(C)c1ncnc2c1CCN(C(=O)c1cnccn1)CC2.O=C(O)C(F)(F)F | 3.18%

Row | SMILES | Percent Effect
73 | CCN1CC(C(=O)NC(C)(C)CC(C)(C)C)CC1=O (stereo not drawn) | 2.297%
74 | Cc1cc(C)c(NC(=O)Nc2cnn(CC(O)CN(C)C)c2)c(C)c1 (stereo not drawn) | 101.9%
75 | Cc1ccc(CN2CCCC2(C(N)=O)c2cnccn2)c(C)c1 (stereo not drawn) | 148.6%
76 | COCC1COCCC12CCN(C(=O)CC1=CCCCC1)CC2 (stereo not drawn) | -25.41%
77 | Cc1nc2ccccn2c1CN1C[C@@H](CN(C)C)[C@@H](CO)C1 | -2.196%
78 | CC(c1ncc(-c2ccccc2)o1)N1CCN(C(=O)C(C)(C)C)CC1 (stereo not drawn) | 102.5%
79 | COc1ccccc1C(C)N1CCN(S(C)(=O)=O)CC1 (stereo not drawn) | -21.28%
80 | Oc1cc(CN2CCC(O)(Cn3ccnc3)CC2)nc2c(Cl)cccc12 | -8.472%
81 | O=S(=O)(c1cccnc1)N1C[C@@H]2COC[C@]2(COCC2CC2)C1 | 5.387%
82 | c1cc(CN2CCC(CCn3cccn3)CC2)cc(Cn2cccn2)c1 | -8.775%
83 | COC(=O)c1ccccc1NS(=O)(=O)c1c(C)nn(C)c1C | 21.66%
84 | O=C(Cc1ccccn1)N1C[C@@H]2CC[C@H](C1)N(Cc1ccccc1)C2=O | -26.39%
85 | CN1CC(=O)N(C2CCNCC2)Cc2c(NCC(C)(C)C)ncnc21 | 106.7%
86 | CS(=O)(=O)NC[C@H]1Cn2c(-c3ccc(F)cc3)cnc2CO1 | -20.98%
87 | O=C(O)C(F)(F)F.O=C(O)C(F)(F)F.c1cnc(N2CCCC3(CCN(c4ncccn4)C3)C2)nc1 (stereo not drawn) | 103.8%
88 | COC1CCN(CCNC(=O)NC(C)c2ccc(F)c(F)c2)CC1 (stereo not drawn) | 2.95%
89 | CCOCC(=O)N1CCC(c2nccn2C)CC1 | -1.738%
90 | Cc1ccc(CN2CCN(c3ncnc4[nH]cnc34)CC2CCO)cc1 (stereo not drawn) | -6.275%
91 | Cc1cc(C(=O)O)cc(S(=O)(=O)Nc2ccc3c(c2)OCO3)c1C | 13.44%
92 | CC(O)C1CCN(Cc2cnc3c(-c4ccccc4)cnn3c2)CC1 (stereo not drawn) | 2.9%
93 | Cc1ccccc1[C@@H]1CN(Cc2nc3ncccn3n2)C[C@H]1C(=O)O | -5.6%
